Results taken from the supplement of paper PMC5641865, “A screen for kinase inhibitors identifies antimicrobial imidazopyridine aminofurazans as specific inhibitors of the Listeria monocytogenes PASTA kinase PrkA” (The Journal of Biological Chemistry, 2017).
Structures can show the parent of a compound that is named as a salt. ± gives the standard deviation of the averaged measurements.

test system: Listeria monocytogenes 10403S; assay: growth inhibition relative to ceftriaxone-alone control; higher = stronger potentiation of ceftriaxone growth inhibition; conditions: 10 µM; ceftriaxone 1 ug/ml; 12 h
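Note: End-point A600 read in BHI broth at 37 °C with 2% DMSO, inhibition computed as (1 − OD with compound plus ceftriaxone ÷ OD with ceftriaxone only) × 100.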

Compound | growth inhibition
CCN1CCC(CC(=O)Nc2n[nH]c3nc(-c4cccs4)c(Br)cc23)CC1 | 7.98 ± 1.7%
Cc1ncc(-c2ccnc(Nc3ccc(S(C)(=O)=O)cc3)n2)n1C(C)C | 97.4 ± 2.4%
c1ccc(Nc2ncc(-c3ccccc3)o2)cc1 | 2.45 ± 0.39%
CS(=O)(=O)Nc1cccc(-c2ccc3c(NC(=O)C4CC4)n[nH]c3c2)c1 | -6.98 ± 15%
c1ccc(COc2ccc(Nc3ncnc4ccc(-c5ccco5)cc34)cc2)cc1 | -9.94 ± 12%
COc1cc2ncnc(Nc3cccc(Br)c3)c2cc1OC | 36.1 ± 16%
O=C(Nc1cccc(Nc2ncc(Br)c(NCCc3cnc[nH]3)n2)c1)N1CCCC1 | 9.34 ± 13%
COc1cccc(-c2c[nH]c3c(N/N=C/c4ccncc4)ncnc23)c1 | -10.6 ± 14%
O=C1NC(=O)C(=Cc2ccc(-c3ccc(F)cc3)o2)S1 (stereo in doubt) | 31.8 ± 28%
CCS(=O)(=O)c1ccc(OC)c(Nc2ncc(-c3cccc(F)c3)o2)c1 | 2.54 ± 2.8%
[O-][S+]1CCN(Cc2ccc(-c3ccc4ncnc(Nc5ccc(OCc6ccccc6)c(F)c5)c4c3)o2)CC1 | 2.23 ± 7.9%
O=C(Nc1n[nH]c2nc(-c3ccco3)c(Br)cc12)C1CC1 | -3.36 ± 3.1%
COc1cccc(-n2cnc3c(N/N=C/c4ccncc4)ncnc32)c1 | -10.6 ± 15%
CCNC(=O)O[C@H]1CN[C@H](C#Cc2cc3ncnc(Nc4ccc(OCc5cccc(F)c5)c(Cl)c4)c3s2)C1 | 27.1 ± 33%
Cc1[nH]c(/C=C2\C(=O)Nc3ccc(S(=O)(=O)N(C)c4cccc(Cl)c4)cc32)c(C)c1C(=O)N1CCN(C)CC1 | 51.3 ± 11%
COc1cc2c(cc1Nc1nc(Nc3ccsc3C(N)=O)c3cc[nH]c3n1)N(C(=O)CN(C)C)CCC2(C)C | -4.89 ± 0.71%
CCCN1CCC(Oc2cc(Nc3nc(Nc4cccc(F)c4C(N)=O)c4cc[nH]c4n3)c(OC)cc2Cl)CC1 | -13.1 ± 20%
C#Cc1cccc(Nc2ncnc3cc(OCCOC)c(OCCOC)cc23)c1 [Erlotinib HCl] | 18.6 ± 18%
COc1cc(Nc2ncc3c(n2)-c2ccc(Cl)cc2C(c2c(F)cccc2OC)=NC3)ccc1C(=O)O | 43 ± 37%

Compound | growth inhibition
Fc1ccc(-c2ncn(CCCN3CCOCC3)c2-c2ccncc2)cc1 | 1.14 ± 3.2%
COc1cccc(-n2ncc3c(N/N=C/c4ccc(C)cc4)ncnc32)c1 | -9.19 ± 0.67%
CS(=O)(=O)CCN(CC#N)Cc1ccc(-c2ccc3ncnc(Nc4ccc(OCc5cccc(F)c5)c(Cl)c4)c3c2)o1 | 1.01 ± 5.1%
COc1ccc(-c2nn3ncccc3c2-c2ccnc(Nc3cccc(C(F)(F)F)c3)n2)cc1 | 2.98 ± 4.9%
Cc1c(NC(=O)OC[C@@H]2COCCN2)cn2ncnc(Nc3ccc4c(cnn4Cc4cccc(F)c4)c3)c12 | 44.1 ± 20%
CN(C)CCOc1ccc(-c2cc(-c3ccc4c(c3)CCC4=NO)c(-c3ccncc3)o2)cc1 | 36.5 ± 39%
CN1CCN(c2ccc3nc(-c4c(N)c5c(F)cccc5[nH]c4=O)[nH]c3c2)CC1 [Dovitinib Dilactic Acid (TKI258 Dilactic Acid)] | 33.4 ± 20%
C[C@@H]1CN(CC(=O)Nc2ccc3c(c2)Cc2cccc(-c4cc(=O)cc(N5CCOCC5)o4)c2S3)C[C@H](C)O1 | 27.5 ± 4.1%
Cc1cccc(-c2[nH]c(C(C)(C)C)nc2-c2ccc3nccnc3c2)n1 | 9.73 ± 13%
C=CC(=O)Nc1ccc2ncnc(Nc3ccc(OCc4cccc(F)c4)c(Cl)c3)c2c1 | 17.47 ± 0.16%
c1ccc(-c2n[nH]cc2-c2ccnc(-c3ccc(OCCN4CCOCC4)cc3)c2)nc1 | -1.77 ± 9.5%
CN(C)c1ccc(-c2nc3ncc(Cl)c(N4CCN(CC(=O)Nc5nccs5)CC4)c3[nH]2)cc1 | 15.3 ± 0.56%
COc1cc(N2CCN(C(C)C)CC2)ccc1Nc1nc(Nc2cccc3ncccc23)c2cc[nH]c2n1 | -2.19 ± 2.3%
c1cncc(CN2CCC(n3ncc4c(N5CCOCC5)nc(-c5ccc6[nH]ccc6c5)nc43)CC2)c1 | 37.1 ± 17%
CCCS(=O)(=O)Nc1ccc(F)c(C(=O)c2c[nH]c3ncc(Cl)cc23)c1F | 24.2 ± 22%
CN1CCN(CCOc2cc(OC3CCOCC3)c3c(Nc4c(Cl)ccc5c4OCO5)ncnc3c2)CC1 [Saracatinib (AZD0530)] | -2.45 ± 20%
CC(=O)Nc1cccc(-n2c(=O)n(C3CC3)c(=O)c3c(Nc4ccc(I)cc4F)n(C)c(=O)c(C)c32)c1 | 31.3 ± 12%
COc1cc2c(N3CCN(C(=O)Nc4ccc(OC(C)C)cc4)CC3)ncnc2cc1OCCCN1CCCCC1 [Tandutinib (MLN518)] | 32.3 ± 18%
COc1cc(Nc2nccc(-c3cnn4ncccc34)n2)cc(OC)c1 | -13.8 ± 16%
